# Measured values taken from PubChem BioAssay.
# Active and inactive are the calls of the source.
# Key:
# [1] = system: PRMT1 (protein arginine N-methyltransferase 1); experiment: small molecules binding arginine methyltransferase PRMT1 – biochemical, small-molecule microarray, 635 nm fluorescence, primary screen (AID 1088); conditions: higher = more signal;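 note: binding of Prmt1 protein to compounds spotted on small-molecule microarray slides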
# [2] = growth effects on S. cerevisiae YJM789 – YJM789 clinical isolate, OD600, 24 h, basal, primary screen (AID 1089); conditions: higher = more signal, called active from +8 up or from −8 down;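 note: growth of clinical yeast isolate S. cerevisiae YJM 789 seeded 1000 cells per well; test concentration not given here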
# [3] = S. pombe growth modifiers, basal conditions – strain 972, OD600, 24 h, no modulator, primary screen (AID 1090);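 note: basal condition with compound alone and no growth modifier present; test concentration not given here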; conditions: S. pombe 972 growth, higher = more signal, called active from +8 up or from −8 down
# [4] = budding yeast growth modifiers under rapamycin – strain BY4716, OD600, 96 h, primary screen (AID 1091); note: test concentration not given here; conditions: S. cerevisiae BY4716 + rapamycin, higher = more signal, called active from +8 up or from −8 down
# [5] = target: Torsin-1A-interacting protein 2 (Homo sapiens) (UniProt Q8NFQ8); experiment: small molecules binding lysate-expressed LULL1 – cell lysate, human LULL1 lysate, 635/667 nm fluorescence, primary screen (AID 1092); conditions: small-molecule microarray, hLULL1 lysate binding, 635 nm fluorescence; higher = more signal;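 note: probe is lysate of COS7 cells overexpressing human LULL1; score merges per-feature 667 nm fluorescence with signal-to-noise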
# Torsin-1A-interacting protein 2 (Homo sapiens), sequence (Q8NFQ8 whole entry, looked up): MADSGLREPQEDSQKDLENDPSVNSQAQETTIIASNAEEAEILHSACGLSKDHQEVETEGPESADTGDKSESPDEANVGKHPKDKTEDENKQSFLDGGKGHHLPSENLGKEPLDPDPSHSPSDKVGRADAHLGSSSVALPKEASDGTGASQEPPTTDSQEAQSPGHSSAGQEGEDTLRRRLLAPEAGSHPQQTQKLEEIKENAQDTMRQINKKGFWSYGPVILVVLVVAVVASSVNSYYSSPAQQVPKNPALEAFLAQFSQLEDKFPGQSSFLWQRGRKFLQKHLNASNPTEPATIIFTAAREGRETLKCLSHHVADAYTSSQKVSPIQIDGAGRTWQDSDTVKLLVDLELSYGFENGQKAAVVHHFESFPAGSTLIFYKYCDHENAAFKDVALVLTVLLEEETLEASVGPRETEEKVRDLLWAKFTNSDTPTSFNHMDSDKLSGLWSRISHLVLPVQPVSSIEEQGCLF
# [6] = optical density change of DRC41 E. coli – strain DRC41, OD650, 24 h, E. coli filamentation project, primary screen (AID 1093);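 note: MC1000 strain lacking acrAB efflux and sulA so SOS filamentation is blocked; test concentration not given here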; conditions: E. coli DRC41 growth, higher = more signal, called active from +8 up or from −8 down
# [7] = probe aLefty2 binding to arrayed compounds – biochemical, biotinylated probe, 635/667 nm fluorescence, primary screen (AID 1094); conditions: small-molecule microarray, higher = more signal;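 note: score merges spot fluorescence near 667 nm with spot signal-to-noise ratio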
# [8] = system: Noggin (protein binding on small-molecule microarray); experiment: small molecules binding Noggin protein – biochemical, 635/667 nm fluorescence, primary screen (AID 1095); conditions: 635 nm fluorescence, higher = more signal;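 note: score merges 667 nm feature fluorescence with signal to noise over triplicate slides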
# [9] = target: Neurogenic locus notch homolog protein 3 (Homo sapiens) (UniProt Q9UM47); experiment: small molecules binding NOTCH3 protein – biochemical, 635/667 nm fluorescence, primary screen (AID 1096); conditions: small-molecule microarray, 635 nm fluorescence, higher = more signal
# Neurogenic locus notch homolog protein 3 (Homo sapiens), sequence (Q9UM47 whole entry, looked up): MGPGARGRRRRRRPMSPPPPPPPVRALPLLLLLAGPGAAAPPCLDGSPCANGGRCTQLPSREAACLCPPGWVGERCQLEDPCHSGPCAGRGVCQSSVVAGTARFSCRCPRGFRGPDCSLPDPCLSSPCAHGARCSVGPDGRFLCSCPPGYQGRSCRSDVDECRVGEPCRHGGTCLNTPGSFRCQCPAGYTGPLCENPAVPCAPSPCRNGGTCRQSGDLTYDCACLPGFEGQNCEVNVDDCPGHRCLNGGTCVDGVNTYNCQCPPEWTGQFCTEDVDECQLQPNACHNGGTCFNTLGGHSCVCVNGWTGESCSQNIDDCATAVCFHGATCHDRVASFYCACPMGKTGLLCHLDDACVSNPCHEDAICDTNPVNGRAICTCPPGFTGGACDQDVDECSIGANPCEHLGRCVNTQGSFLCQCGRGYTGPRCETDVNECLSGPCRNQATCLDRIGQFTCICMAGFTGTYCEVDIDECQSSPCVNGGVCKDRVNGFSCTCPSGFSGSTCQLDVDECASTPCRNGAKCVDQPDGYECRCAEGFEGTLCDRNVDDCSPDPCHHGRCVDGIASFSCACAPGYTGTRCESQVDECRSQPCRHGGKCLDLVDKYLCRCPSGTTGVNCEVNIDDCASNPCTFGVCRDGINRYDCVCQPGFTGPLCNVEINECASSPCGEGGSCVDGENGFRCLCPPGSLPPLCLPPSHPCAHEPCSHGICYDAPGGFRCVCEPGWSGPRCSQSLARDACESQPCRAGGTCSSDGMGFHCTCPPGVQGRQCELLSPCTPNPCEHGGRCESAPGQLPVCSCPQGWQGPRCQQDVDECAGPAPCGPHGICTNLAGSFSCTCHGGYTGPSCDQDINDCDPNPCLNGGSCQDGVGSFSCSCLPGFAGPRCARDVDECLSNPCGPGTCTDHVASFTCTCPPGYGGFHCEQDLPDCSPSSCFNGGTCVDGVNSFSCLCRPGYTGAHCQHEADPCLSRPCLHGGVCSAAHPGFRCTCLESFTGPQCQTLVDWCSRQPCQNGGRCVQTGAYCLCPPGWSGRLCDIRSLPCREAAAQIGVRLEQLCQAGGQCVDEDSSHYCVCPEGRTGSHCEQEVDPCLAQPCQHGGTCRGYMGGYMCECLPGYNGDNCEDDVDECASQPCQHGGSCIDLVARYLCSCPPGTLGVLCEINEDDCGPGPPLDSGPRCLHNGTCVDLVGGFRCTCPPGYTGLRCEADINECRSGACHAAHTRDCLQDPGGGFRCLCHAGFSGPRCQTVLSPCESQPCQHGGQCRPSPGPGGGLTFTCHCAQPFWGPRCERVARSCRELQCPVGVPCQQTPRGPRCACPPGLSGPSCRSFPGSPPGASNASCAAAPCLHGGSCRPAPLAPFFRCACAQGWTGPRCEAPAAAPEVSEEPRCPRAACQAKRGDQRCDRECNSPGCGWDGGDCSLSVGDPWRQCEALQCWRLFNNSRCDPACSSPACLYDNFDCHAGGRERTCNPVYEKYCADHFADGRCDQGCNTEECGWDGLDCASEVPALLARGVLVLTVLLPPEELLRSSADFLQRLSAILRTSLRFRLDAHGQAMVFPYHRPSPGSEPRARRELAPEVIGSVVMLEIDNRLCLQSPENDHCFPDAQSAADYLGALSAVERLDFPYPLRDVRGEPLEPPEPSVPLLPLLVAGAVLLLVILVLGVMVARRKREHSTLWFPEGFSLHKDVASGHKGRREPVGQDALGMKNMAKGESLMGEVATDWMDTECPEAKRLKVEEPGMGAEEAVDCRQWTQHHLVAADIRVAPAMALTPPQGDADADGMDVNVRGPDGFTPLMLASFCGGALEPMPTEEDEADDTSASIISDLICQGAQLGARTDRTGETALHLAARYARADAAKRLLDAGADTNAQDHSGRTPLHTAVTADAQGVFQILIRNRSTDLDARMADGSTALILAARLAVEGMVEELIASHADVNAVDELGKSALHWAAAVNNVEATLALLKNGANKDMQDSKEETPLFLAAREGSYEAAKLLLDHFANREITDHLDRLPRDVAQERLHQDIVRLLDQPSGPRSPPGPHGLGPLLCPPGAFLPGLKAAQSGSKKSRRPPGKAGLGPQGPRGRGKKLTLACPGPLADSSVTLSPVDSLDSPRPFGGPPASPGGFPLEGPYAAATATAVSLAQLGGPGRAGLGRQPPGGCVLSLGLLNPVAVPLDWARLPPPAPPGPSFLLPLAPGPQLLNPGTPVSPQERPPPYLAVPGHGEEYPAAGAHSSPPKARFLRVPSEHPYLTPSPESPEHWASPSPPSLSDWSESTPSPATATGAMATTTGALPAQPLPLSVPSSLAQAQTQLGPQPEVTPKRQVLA
# [10] = probe aEGFR binding to arrayed compounds – biochemical, biotinylated probe, 635/667 nm fluorescence, primary screen (AID 1097); conditions: small-molecule microarray, higher = more signal;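 note: probe is a biotinylated anti-EGFR antibody binding compounds printed on slides; score combines fluorescence near 667 nm and signal to noise of each spot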
# [11] = system: Plasmodium falciparum Sir2 (PF13_0152, Sir2A); experiment: Plasmodium falciparum Sir2A binding compounds – biochemical, small-molecule microarray, 635 nm fluorescence, primary screen (AID 1098); conditions: fluorescence 635 nm, higher = more signal;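 note: score merges spot fluorescence intensity with its signal-to-noise ratio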
# [12] = probe aDKK1 binding to arrayed compounds – biochemical, biotinylated probe, 635/667 nm fluorescence, primary screen (AID 1099); conditions: small-molecule microarray, higher = more signal;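 note: score merges 667nm spot fluorescence with signal to noise across triplicate slides; reference of the scale not given here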
# [13] = probe aCHRDL2 binding to arrayed compounds – biochemical, biotinylated probe, 635/667 nm fluorescence, primary screen (AID 1100); conditions: small-molecule microarray, higher = more signal
# [14] = change in splice reporter luminescence, either direction, cell-based, HEK293, spliceosome inhibition project, primary screen (AID 1101); conditions: HEK293 splicing luciferase reporter, 24 h, higher = more signal, called active from +8 up or from −8 down;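 note: HEK293 cells carrying a splicing-competent luciferase reporter gene; test concentration not given here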
# [15] = target: Fibroblast growth factor 10 (Homo sapiens) (UniProt O15520); experiment: compounds binding fibroblast growth factor 10 – biochemical, small-molecule microarray, 635 nm fluorescence, primary screen (AID 1102); conditions: FGF10 binding, fluorescence 635 nm, higher = more signal
# Fibroblast growth factor 10 (Homo sapiens), sequence (O15520 whole entry, looked up): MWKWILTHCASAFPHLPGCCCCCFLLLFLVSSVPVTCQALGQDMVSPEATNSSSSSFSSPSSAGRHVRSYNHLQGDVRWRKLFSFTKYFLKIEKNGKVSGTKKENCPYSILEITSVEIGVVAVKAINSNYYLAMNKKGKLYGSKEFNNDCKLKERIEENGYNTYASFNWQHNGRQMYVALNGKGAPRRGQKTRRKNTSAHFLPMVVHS
# [16] = system: glycogen synthase kinase-3 (GSK3A per assay name; protocol says GSK3B); experiment: compounds binding glycogen synthase kinase-3 – biochemical, small-molecule microarray, 635 nm fluorescence, GSK3A, primary screen (AID 1103); conditions: fluorescence 635 nm, higher = more signal; note: the record names both GSK3A and GSK3B
# [17] = target: Epidermal growth factor receptor (Homo sapiens) (UniProt P00533); experiment: compounds binding epidermal growth factor receptor – biochemical, small-molecule microarray, 635 nm fluorescence, primary screen (AID 1104); conditions: EGFR binding, higher = more signal;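 note: score merges 667 nm emission intensity with spot signal to noise over triplicate slides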
# Epidermal growth factor receptor (Homo sapiens), sequence (P00533 whole entry, looked up): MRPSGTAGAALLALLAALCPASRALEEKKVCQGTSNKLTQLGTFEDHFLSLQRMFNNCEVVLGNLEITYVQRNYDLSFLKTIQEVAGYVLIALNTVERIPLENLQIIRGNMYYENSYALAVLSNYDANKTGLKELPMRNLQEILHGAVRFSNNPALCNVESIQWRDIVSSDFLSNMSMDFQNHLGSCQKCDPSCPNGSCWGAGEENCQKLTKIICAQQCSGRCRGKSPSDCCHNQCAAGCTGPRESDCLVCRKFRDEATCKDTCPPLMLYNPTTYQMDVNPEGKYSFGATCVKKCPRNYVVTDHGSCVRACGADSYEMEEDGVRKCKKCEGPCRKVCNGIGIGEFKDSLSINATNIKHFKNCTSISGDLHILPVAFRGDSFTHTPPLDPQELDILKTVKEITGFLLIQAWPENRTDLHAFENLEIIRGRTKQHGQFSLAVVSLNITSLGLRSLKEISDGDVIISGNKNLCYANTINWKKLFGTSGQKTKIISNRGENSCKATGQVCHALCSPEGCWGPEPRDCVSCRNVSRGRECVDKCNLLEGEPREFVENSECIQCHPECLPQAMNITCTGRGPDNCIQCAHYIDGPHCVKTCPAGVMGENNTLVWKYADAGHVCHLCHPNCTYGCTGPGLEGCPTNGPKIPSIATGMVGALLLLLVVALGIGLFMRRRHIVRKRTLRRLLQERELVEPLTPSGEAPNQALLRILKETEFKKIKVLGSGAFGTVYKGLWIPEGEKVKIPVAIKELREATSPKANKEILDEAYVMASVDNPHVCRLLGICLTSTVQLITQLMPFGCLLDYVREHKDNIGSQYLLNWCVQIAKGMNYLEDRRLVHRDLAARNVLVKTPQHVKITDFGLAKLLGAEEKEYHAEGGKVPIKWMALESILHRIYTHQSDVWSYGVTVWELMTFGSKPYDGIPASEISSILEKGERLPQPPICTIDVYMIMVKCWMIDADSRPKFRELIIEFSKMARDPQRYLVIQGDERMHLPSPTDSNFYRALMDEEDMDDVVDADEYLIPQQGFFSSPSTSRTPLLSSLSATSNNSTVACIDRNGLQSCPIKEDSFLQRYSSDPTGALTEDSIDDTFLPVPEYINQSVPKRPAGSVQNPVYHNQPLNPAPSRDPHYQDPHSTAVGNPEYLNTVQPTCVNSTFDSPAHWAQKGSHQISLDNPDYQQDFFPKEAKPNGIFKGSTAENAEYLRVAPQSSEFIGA
# [18] = target: Follistatin-related protein 3 (Homo sapiens) (UniProt O95633); experiment: compounds binding follistatin-related protein 3 – biochemical, small-molecule microarray, 635 nm fluorescence, primary screen (AID 1105); conditions: FSTL3 binding, higher = more signal;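 note: score merges emission near 667 nm and signal to noise per printed spot across three slides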
# Follistatin-related protein 3 (Homo sapiens), sequence (O95633 whole entry, looked up): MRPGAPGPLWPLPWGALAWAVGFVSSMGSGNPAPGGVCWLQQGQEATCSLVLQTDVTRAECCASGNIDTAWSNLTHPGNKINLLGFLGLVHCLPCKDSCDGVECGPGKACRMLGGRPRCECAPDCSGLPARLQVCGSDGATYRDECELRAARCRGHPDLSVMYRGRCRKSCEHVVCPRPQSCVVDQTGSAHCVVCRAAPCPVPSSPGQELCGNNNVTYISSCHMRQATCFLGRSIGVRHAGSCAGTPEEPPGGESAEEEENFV
# [19] = target: Dickkopf-related protein 1 (Homo sapiens) (UniProt O94907); experiment: small molecules binding DKK1 protein – biochemical, small-molecule microarray, 635 nm fluorescence scan, primary screen (AID 1106); conditions: higher = more signal;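 note: score merges emission near 667 nm with signal to noise over three replicate slides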
# Dickkopf-related protein 1 (Homo sapiens), sequence (O94907 whole entry, looked up): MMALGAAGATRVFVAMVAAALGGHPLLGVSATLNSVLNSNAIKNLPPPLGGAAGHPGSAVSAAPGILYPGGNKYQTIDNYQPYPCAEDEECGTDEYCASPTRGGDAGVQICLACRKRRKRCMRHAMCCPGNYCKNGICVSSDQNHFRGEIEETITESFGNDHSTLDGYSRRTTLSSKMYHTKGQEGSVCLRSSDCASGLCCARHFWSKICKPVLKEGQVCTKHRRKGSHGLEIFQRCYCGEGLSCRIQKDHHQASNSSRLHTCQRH
# [20] = system: Inhibin beta A chain (activin A); experiment: small molecules binding activin A – biochemical, small-molecule microarray, 635 nm fluorescence scan, primary screen (AID 1107); conditions: INHBA, higher = more signal;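 note: mouse activin A protein probed at 4.33 µg/mL on printed slides; score merges bound-protein fluorescence near 667 nm with spot signal-to-noise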
SMILES,composite z-score [1],z-score [2],z-score [3],z-score [4],composite z-score [5],z-score [6],composite z-score [7],composite z-score [8],composite z-score [9],composite z-score [10],composite z-score [11],composite z-score [12],composite z-score [13],z-score [14],composite z-score [15],composite z-score [16],composite z-score [17],composite z-score [18],composite z-score [19],composite z-score [20]
COc1ccc([Si](C)(C)[C@@H]2[C@@H](CC(=O)N3Cc4ccccc4C[C@H]3CO)O[C@]3(C(=O)N(c4ccccc4)c4ccccc43)[C@H]2C)cc1,1.41,1.18 (inactive),1.4 (inactive),2.93 (inactive),1.88,0.774 (inactive),0.541,1.71,1.05,0.13,2.04,0.713,0.449,-0.0709 (inactive),1.09,1.26,0.799,1.37,1.1,0.816
COc1ccc(C#Cc2ccc3c(c2)[C@]2(C(=O)N3)[C@H](c3ccc(OCCO)cc3)N3[C@H](c4ccccc4)[C@H](c4ccccc4)OC(=O)[C@H]3[C@@H]2C(=O)N2CCc3cc(OC)c(OC)cc3C2)cc1,1.55,2.27 (inactive),1.94 (inactive),4.57 (inactive),2.81,0.0933 (inactive),-0.209,0.784,1.12,0.481,1.38,1.5,0.185,-0.517 (inactive),1.23,1.28,0.871,1.01,1.28,-0.258
O=c1cccc(-c2ccco2)o1,1.29,-0.445 (inactive),-0.311 (inactive),0.167 (inactive),0.108,-0.696 (inactive),-0.0963,1.32,0.832,0.0023,1.28,-0.148,-0.617,0.935 (inactive),0.955,0.829,0.693,1.02,1.16,1.24
COCCOC(=O)N1C(=O)[C@@]2(c3cc(C#CCC(C(=O)OC)C(=O)OC)ccc31)[C@H](c1ccc(OCCO)cc1)N1[C@H](c3ccccc3)[C@H](c3ccccc3)OC(=O)[C@H]1[C@@H]2C(=O)Nc1nc2ccccc2s1,1.57,2.28 (inactive),2.31 (inactive),4.03 (inactive),0.828,2.5 (inactive),-0.122,0.994,1.1,-0.04,1.02,0.0317,-0.108,0.907 (inactive),0.84,1.06,0.292,1.08,0.279,0.495
COCCOC(=O)N1C(=O)[C@@]2(c3ccccc31)[C@H](c1ccccc1OCCO)N1[C@H](c3ccccc3)[C@H](c3ccccc3)OC(=O)[C@H]1[C@@H]2C(N)=O,1.56,1.83 (inactive),1.54 (inactive),3.59 (inactive),2.89,0.0834 (inactive),0.198,0.463,1.08,0.0258,1.28,0.701,0.74,-2.08 (inactive),1.2,1.25,0.888,1.43,1.16,0.186
